Values without a mark were called inactive. No rule for the calls is given here.

The subject of this assay is Aerobactin synthetase IucA (Klebsiella pneumoniae hvKP1). The assay is described as follows: IucA enzyme inhibition, primary screen, biochemical, Spectrum library (AID 1346200).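 Also: 100% = wells without compound and 0% = wells lacking enzyme.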 The conditions noted are these: malachite green pyrophosphate, A620, at 8 µM, stronger effect = lower value.
In the case of `COc1ccc([C@@H](C)C(=O)c2ccc(O)cc2O)cc1`, the activity remaining was 118%.

On to `O=C1[O][Bi][O]c2ccccc21`, for which the activity remaining was 107%.

As to `CCCCCC(C)N` (stereo not given), the activity remaining was 111%.

Consider `CCN(CC)CCOc1ccc(/C(=C(\Cl)c2ccccc2)c2ccccc2)cc1`, for which the activity remaining is 111%.

With `C#CCCCCCCCCCCCC(=O)CC(O)COC(C)=O` (stereo not given), the activity remaining is 122%.

As for `CCC(CCC(C)C1CCC2C3CC=C4C[C@@H](OC(C)=O)CC[C@]4(C)C3CC[C@]12C)C(C)C` (stereo not given in full), the activity remaining is 114%.

As to `CC(=O)[C@@]1(O)CCC2C3CCC4=CC(=O)CC[C@]4(C)C3CC[C@@]21C` (stereo not given in full), the activity remaining is 72.4%.

For `Cc1cc(/C=C/c2ccc3cc(N(C)C)ccc3[n+]2C)c(C)n1-c1ccccc1`, the activity remaining was 72.1%.

As for `NC(Cc1cc(I)c(Oc2ccc(O)c(I)c2)c(I)c1)C(=O)O` (stereo not given), the activity remaining is 97.1%.

`CCCCCc1c2c(cc(O)c1C(=O)O)OC(=O)c1c(cc(OC)cc1C(=O)CCCC)O2`: the activity remaining was 121%.

For `CC1CC[C@@]2(OC1)O[C@H]1CC3C4CC[C@@H]5C[C@@H](O)CC[C@]5(C)C4CC[C@]3(C)[C@H]1[C@@H]2C` (stereo not given in full), the activity remaining is 111%.

As for `COC(=O)/C(=C1\OC(=O)C(c2ccccc2)C1=O)c1ccccc1` (stereo not given), the activity remaining is 106%.

Consider `O=c1oc2cc(O)ccc2s1`, for which the activity remaining was 110%.

In the case of `O=C(Oc1ccccc1C(=O)O)c1ccccc1O`, the activity remaining is 115%.

`CCCC(=O)Nc1ccc(OCC(O)CNC(C)C)c(C(C)=O)c1` (stereo not given): the activity remaining is 120%.

Regarding `Cc1cc(O)c(C=O)c2c1C(=O)Oc1c(COC(=O)/C=C/C(=O)O)c(O)c(C(=O)O)c(C)c1O2`, the activity remaining was 93.9%.

On to `COC(=O)Nc1nc2ccc(S(=O)c3ccccc3)cc2[nH]1` (stereo not given), for which the activity remaining is 110%.

As to `O=c1cc(-c2ccc(O)cc2)oc2cc(O[C@@H]3O[C@H](CO)[C@@H](O)[C@H](O)[C@H]3O)cc(O)c12`, the activity remaining is 101%.

As for `COc1ccc(-c2coc3c(O)c(OC)ccc3c2=O)cc1`, the activity remaining is 115%.

Regarding `CCC(=O)OCC(=O)[C@@]1(OC(=O)CC)[C@@H](C)CC2C3CCC4=CC(=O)C=C[C@]4(C)C3(F)[C@@H](O)C[C@@]21C` (stereo not given in full), the activity remaining was 125%.

As to `C[C@H]1C(=O)CCC2[C@]3(C)CC[C@@]4(C)C5CC(C)(C)CC[C@]5(C)CC[C@]4(C)C3CC[C@@]21C` (stereo not given in full), the activity remaining is 105%.

Regarding `CC[C@H]1CN2CCc3cc(OC)c(OC)cc3C2C[C@@H]1CC1NCCc2cc(OC)c(OC)cc21` (stereo not given in full), the activity remaining is 118%.

Consider `CC(C)[C@@H]1CC[C@@H](C)C[C@H]1OC(=O)c1ccccc1`, for which the activity remaining was 120%.

In the case of `OC1C(O)C(O)C(O)C(O)C1O` (stereo not given), the activity remaining is 103%.

In the case of `CCN(CC)Cc1ccc(Nc2ccnc3cc(Cl)ccc23)cc1O`, the activity remaining is 102%.

Take `CNC[C@@H](O)c1ccc(O)c(O)c1`: the activity remaining was 115%.

As for `CC1(C)C(=O)C=C[C@@]2(C)C1C=C[C@]1(C)C2CC[C@@]2(C)[C@H](c3ccoc3)OC(=O)C3OC321` (stereo not given in full), the activity remaining was 102%.

`CC1CC2C3CCC4=CC(=O)C=C[C@]4(C)[C@@]3(F)[C@@H](O)C[C@]2(C)[C@@]1(O)C(=O)CO` (stereo not given in full): the activity remaining is 117%.

`Cn1c(=O)[nH]c(=O)c2[nH]cnc21`: the activity remaining was 109%.

`CCCCOc1ccc(C(=O)CCN2CCCCC2)cc1`: the activity remaining is 96.6%.

Take `C[C@@H]1CC[C@@]2(OC1)OC1CC3C4CC=C5C[C@@H](O)CC[C@]5(C)C4CC[C@]3(C)C1[C@@H]2C` (stereo not given in full): the activity remaining is 104%.

For the compound `CC(=O)CC(c1ccccc1)c1c(O)c2ccccc2oc1=O` (stereo not given), the activity remaining was 118%.

For the compound `CCCCC1C(=O)N(c2ccccc2)N(c2ccc(O)cc2)C1=O` (stereo not given), the activity remaining was 114%.

Regarding `CCOC(=O)[C@H](CCc1ccccc1)N[C@@H](C)C(=O)N1[C@H](C(=O)O)C[C@@H]2CCC[C@@H]21`, the activity remaining is 103%.

With `CO/N=C(/C(=O)NC1C(=O)N2C(C(=O)O)=C(COC(N)=O)CSC12)c1ccco1` (stereo not given), the activity remaining is 92.5%.

Regarding `COc1ccc(-c2cc(=O)c3c(O)c(OC)c(OC)c(OC)c3o2)cc1OC`, the activity remaining was 80.1%.

For the compound `COc1cc(N)c(Cl)cc1C(=O)NC1CCN(Cc2ccccc2)CC1`, the activity remaining was 119%.

Turning to `COc1ccc(C(=O)c2ccccc2)c(O)c1`, the activity remaining was 116%.

Regarding `CO[C@H]1O[C@H](CO)C(O[C@@H]2OC(C(=O)O)[C@@H](O[C@H]3O[C@H](COS(=O)(=O)O)C(O[C@@H]4OC(C(=O)O)[C@@H](O[C@H]5O[C@H](CO)C(O[C@@H]6OC(C(=O)O)[C@@H](O[C@H]7O[C@H](COS(=O)(=O)O)C(O[C@@H]8OC(C(=O)O)=C[C@H](O)C8OS(=O)(=O)O)[C@H](O)[C@H]7NC(C)=O)[C@H](O)[C@H]6O)[C@H](O)[C@H]5NC(C)=O)[C@H](O)[C@H]4O)[C@H](O)[C@H]3NC(C)=O)[C@H](O)[C@H]2O)[C@H](O)[C@H]1NC(C)=O` (stereo not given in full), the activity remaining was 92.9%.

For the compound `CC(=O)OCC(=O)[C@@]1(O)CCC2C3CCC4=CC(=O)CC[C@]4(C)C3C(=O)C[C@@]21C` (stereo not given in full), the activity remaining was 120%.

Values taken from PubChem BioAssay.
